# According to PubChem BioAssay:
# Several values for one entry are separate records, joined by “and”; a condition that tells them apart may be missing. Equal values may be shown once. Activity calls are given as the source filed them. Unless noted, the rule behind the calls is not given here.
# Key:
# [1] = P. berghei load reduction in hepatocytes – cell-based, HepG2, luciferase luminescence, HepG2 viability, primary screen (AID 624349; in the data active = parasite load remaining mostly below about 12%, no sharp cut-off; inactive = mostly above about 10%;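 note: 100% = mean of DMSO negative control wells on the same plate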); conditions: P. berghei liver stage in HepG2, luciferase luminescence, concentration not given here; parasite load remaining: stronger effect = lower value; viability: measured here: HepG2 viability without parasites
# [2] = Wnt pathway potentiators raising nuclear beta-catenin – imaging, WNT3A-conditioned medium, mouse C2C12, NPC library, primary screen (AID 1117326; in the data active = nuclear beta-catenin stimulation mostly above about 4.2%, no sharp cut-off; inactive = mostly below about 10%); conditions: stronger effect = higher value
# [3] = stimulators of insulin release from INS-1E, primary screen, cell-based, 5 mM glucose, NPC library (AID 1117329;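 active = compound raises insulin release from rat beta cells at 5 mM glucose, no numeric limit stated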); conditions: rat INS-1E insulin secretion, at 10 µM, stronger effect = higher value
# [4] = growth inhibition of GSK3B-pretreated HCT116 cells – cell-based, CellTiter-Glo, 0.2 to 20 µM (AID 1117336;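 active = compounds lowering colon cancer cell viability after pretreatment blocking the GSK3B kinase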); conditions: HCT116 viability after GSK3B inhibitor, at 20 µM, stronger effect = higher value
# [5] = inhibition of endothelial tube formation, primary screen, imaging, VEGF stimulated, CD31 staining, tube area, NPC library (AID 1117340;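 active = compound that reduces growth-factor-driven endothelial tube area in a mixed cell culture, no cutoff stated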); conditions: VEGF-stimulated ADSC/ECFC co-culture, at 10 µM, stronger effect = higher value
# [6] = GLP1 release stimulators, primary, NCI-H716, NPC library (AID 1117341;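 active = compound raises GLP1 secretion from the human gut endocrine cells, with no numeric limit stated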); conditions: NCI-H716 cells, at 10 µM, stronger effect = higher value
# [7] = HCT116 colon cancer cell growth inhibition, primary screen, CellTiter-Glo luminescence, NPC library (AID 1117342;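 active = compounds that lower survival of HCT116 colon cancer cells in the luminescence readout, no numeric limit stated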); conditions: at 20 µM (top of the series)
# [8] = reduced SW480 viability measured with CellTiter-Glo, NPC library, primary (AID 1117343;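 active = compounds that lower viability of the colon cancer cells in the luminescence readout, with no numeric limit stated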); conditions: CellTiter-Glo luminescence; at 20 µM (top of the series)
# [9] = NPC library primary testing for decreased DLD-1 cell viability via CellTiter-Glo (AID 1117346;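 active = compounds that lower survival of DLD-1 colon cancer cells in the luminescence readout, no cutoff given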); conditions: DLD-1 viability, CellTiter-Glo luminescence; at 20 µM (top of the series)
# [10] = tested on: Aerobactin synthetase IucA (Klebsiella pneumoniae, hypervirulent); assay: biochemical IucA inhibition screen of LOPAC library by absorbance (AID 1346212); conditions: IucA enzyme assay, absorbance (OD) readout; stronger effect = lower value;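 tested at 8 µM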;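 note: 100% = no compound wells and 0% = no enzyme wells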
# [11] = viability loss with induced miR-34 in A549 – imaging, A549 dox-inducible miR-34, nuclei and caspase counts, primary screen (AID 1347080;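 active = compounds whose cell count with miR-34 switched on is under 0.7 times the count with it off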); conditions: A549 miR-34 inducible, Hoechst nuclei count, 48 h
# [12] = MELAS cybrid and Rieske KO viability enhancers – cell-based, MELAS cybrids, Rieske KO mouse fibroblasts, CellTiter-Glo, primary screen (AID 1508586;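 active = mean z-score across replicates of 1.96 or higher in either the MELAS or the Rieske mutant cell line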;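 note: z relative to plate mean and SD of compound and empty wells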); conditions: low glucose
# [13] = galactose survival enhancers in mitochondrial complex I cybrids – cell-based, galactose medium, ATP luminescence, primary screen (AID 1645843;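 active = z-score of at least 1.8 in each of two replicates, scored against plate mean and spread of sample wells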;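 note: positive z means more ATP and so rescue of galactose-driven cybrid death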); conditions: complex I mutant cybrid cells, 72 h, stronger effect = higher value
# [14] = compounds altering circadian rhythm period length – cell-based, LOPAC library, luminescence reporter (AID 2774); conditions: circadian reporter cells, at 7 µM, actives lie on both sides;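 note: values are relative to mean of DMSO wells on each plate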
# [15] = compounds altering viability of human ES cells (AID 493140); conditions: human embryonic stem cell survival screen; stronger effect = higher value;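 note: cells exposed to compounds for four days before counting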
# [16] = tested on: Hepatitis C virus NS3 helicase; assay: blockers of NS3h binding to ssDNA – biochemical, fluorescence polarization, LOPAC1280 library, primary screen (AID 687035; in the data active = inhibition above about 37%); conditions: Purified HCV NS3 helicase, Cy5-dT15 ssDNA binding fluorescence polarization; stronger effect = higher value; concentration not given here
# [17] = compounds altering Cy5-DNA-NS3h complex signal – biochemical, LOPAC1280, artefact control for HCV NS3 helicase inhibitor project (AID 687037); conditions: Cy5-DNA-NS3h complex fluorescence interference counterscreen
# [18] = EMT-state selective cytotoxicity in co-culture – imaging, PC-3E GFP, TEM4-18 mCherry, primary screen (AID 1345086;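 active = compounds killing one labelled cell type while sparing the other, by normalised counts and ratio limits, not self-fluorescent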;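 for all read-outs here: cells exposed to compound for 72 h before imaging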;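 for red/green cell ratio (normalised): normalised mesenchymal count divided by normalised epithelial count so high means epithelial killing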); conditions: PC-3E GFP / TEM4-18 mCherry co-culture, imaging cell counts, at 1 µM; for red/green cell ratio (normalised): actives lie on both sides
# [19] = biological target: NAD(+) hydrolase SARM1 (Homo sapiens) (UniProt Q6SZW1); assay: blocking NAD cleavage by SARM1 SAM-TIR – cell lysate, NAD-Glo luminescence (AID 1508614;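 active = compound whose remaining NAD level is above about 45 nM, limit read from the data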;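 note: higher remaining NAD means stronger inhibition of SARM1 NADase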); conditions: SAM-TIR HEK293T lysate NADase, at 1 µM, stronger effect = higher value
# [20] = measured here: relative caspase fold change +Dox/-Dox
# [21] = measured here: total cells with miR-34 induction, stronger effect = lower value
# [22] = measured here: total cells without miR-34 induction
# [23] = MELAS cybrid survival, CellTiter-Glo 48 h, stronger effect = higher value
# [24] = Rieske KO mouse fibroblast survival, CellTiter-Glo 72 h
# [25] = measured here: epithelial PC-3E GFP cell survival
# [26] = measured here: mesenchymal TEM4-18 mCherry cell survival
# Chain of NAD(+) hydrolase SARM1 (Homo sapiens) (Q6SZW1 whole entry, looked up): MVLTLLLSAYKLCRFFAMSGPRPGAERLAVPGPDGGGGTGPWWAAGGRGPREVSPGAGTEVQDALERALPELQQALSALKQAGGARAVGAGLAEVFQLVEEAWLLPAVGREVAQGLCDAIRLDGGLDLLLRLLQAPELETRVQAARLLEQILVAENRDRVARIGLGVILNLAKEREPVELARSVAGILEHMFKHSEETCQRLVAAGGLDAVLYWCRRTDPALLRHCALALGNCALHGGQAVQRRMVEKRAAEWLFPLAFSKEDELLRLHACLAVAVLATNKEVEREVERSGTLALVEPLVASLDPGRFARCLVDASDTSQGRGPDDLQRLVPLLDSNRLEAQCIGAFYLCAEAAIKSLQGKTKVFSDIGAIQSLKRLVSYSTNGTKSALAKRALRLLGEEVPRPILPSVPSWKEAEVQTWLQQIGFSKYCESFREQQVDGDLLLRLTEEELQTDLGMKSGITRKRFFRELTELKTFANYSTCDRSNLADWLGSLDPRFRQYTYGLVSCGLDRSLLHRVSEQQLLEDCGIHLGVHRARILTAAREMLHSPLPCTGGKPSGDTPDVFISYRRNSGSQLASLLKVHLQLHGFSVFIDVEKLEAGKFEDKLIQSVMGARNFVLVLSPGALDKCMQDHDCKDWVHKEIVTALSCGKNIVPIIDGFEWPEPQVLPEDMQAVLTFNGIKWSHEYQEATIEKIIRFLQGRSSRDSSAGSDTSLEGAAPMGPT
compound,measurement,setting,value
CN1C[C@@H](NS(=O)(=O)N(C)C)C[C@@H]2c3cccc4c3c(cn4C)C[C@H]21,parasite load remaining,[1],32.6% (inactive)
same,viability,[1],102%
same,nuclear beta-catenin stimulation,[2]; at 10 µM,0.4% (inactive)
same,nuclear beta-catenin stimulation,"[2]; stimulation, at 2 µM",1.4%
same,insulin secretion stimulation,[3],3.7% (inactive)
same,viability decrease,[4],9.6% (inactive)
same,tube area decrease,[5],-8.8% (inactive)
same,GLP1 secretion stimulation,[6],4.1% (inactive)
same,inhibition of viability,[7],36.4% (inactive)
same,viability decrease (inhibition),[8],48% (inactive)
same,viability decrease (inhibition),[9],9% (inactive)
same,remaining activity,[10],113% (inactive)
same,fold change,[11]; stronger effect = lower value,0.878 (inactive)
same,fold change,[11]; [20],1.21
same,cell count,[11]; [21],9040
same,cell count,[11]; [22],10300
same,z-score,[12]; [23],0.531 (inactive)
same,z-score,[12]; [24],0.143
same,z-score,[13],0.405 (inactive)
Fc1ccc(C(OCCN2CCN(CCCc3ccccc3)CC2)c2ccc(F)cc2)cc1,period change,[14],-0.11 h (inactive)
same,survival,[15],2.08 (inactive)
same,parasite load remaining,[1],40.3% (inactive) and 56% (inactive)
same,viability,[1],74.4% and 71%
same,inhibition,[16],-2% (inactive)
same,fluorescence ratio (interference),[17],1 (inactive)
same,nuclear beta-catenin stimulation,[2]; at 10 µM,21.5% (inactive)
same,nuclear beta-catenin stimulation,"[2]; stimulation, at 2 µM",-0.6%
same,insulin secretion stimulation,[3],4.65% (inactive)
same,viability decrease,[4],118% (active)
same,tube area decrease,[5],30.2% (inactive)
same,GLP1 secretion stimulation,[6],7.4% (inactive)
same,inhibition of viability,[7],124% (active)
same,viability decrease (inhibition),[8],159% (active)
same,viability decrease (inhibition),[9],102% (active)
same,remaining activity,[10],111% (inactive)
same,fold change,[11]; stronger effect = lower value,1.71 (inactive) and 1.06 (inactive) and 1.14 (inactive)
same,fold change,[11]; [20],0.907 and 1.17 and 0.595
same,cell count,[11]; [21],1750 and 3970 and 2030
same,cell count,[11]; [22],1020 and 3730 and 1770
same,z-score,[12]; [23],-0.775 (inactive)
same,z-score,[12]; [24],0.399
same,z-score,[13],-1.03 (inactive) and -1.23 (inactive)
CCCN1CCC[C@@H]2Cc3nc(N)ncc3C[C@H]21,period change,[14],-0.24 h (inactive)
same,inhibition,[16],-1% (inactive)
same,fluorescence ratio (interference),[17],1 (inactive)
same,nuclear beta-catenin stimulation,[2]; at 10 µM,4.8% (inactive)
same,nuclear beta-catenin stimulation,"[2]; stimulation, at 2 µM",-0.2%
same,insulin secretion stimulation,[3],-0.2% (inactive)
same,viability decrease,[4],-24.3% (inactive)
same,tube area decrease,[5],-0.4% (inactive)
same,GLP1 secretion stimulation,[6],-2.2% (inactive)
same,inhibition of viability,[7],-3.2% (inactive)
same,viability decrease (inhibition),[8],-4.6% (inactive)
same,viability decrease (inhibition),[9],-14.6% (inactive)
same,remaining activity,[10],118% (inactive)
same,fold change,[11]; stronger effect = lower value,0.958 (inactive)
same,fold change,[11]; [20],2.12
same,cell count,[11]; [21],9790
same,cell count,[11]; [22],10200
same,z-score,[13],0.925 (inactive)
O=[N+]([O-])c1ccc([As](=O)(O)O)cc1,nuclear beta-catenin stimulation,[2]; at 10 µM,2.2% (inactive)
same,nuclear beta-catenin stimulation,"[2]; stimulation, at 2 µM",1%
same,insulin secretion stimulation,[3],-1.1% (inactive)
same,viability decrease,[4],-9.2% (inactive)
same,tube area decrease,[5],3.2% (inactive)
same,GLP1 secretion stimulation,[6],-5.4% (inactive)
same,inhibition of viability,[7],-30.4% (inactive)
same,viability decrease (inhibition),[8],101% (active)
same,viability decrease (inhibition),[9],-9.5% (inactive)
same,red/green cell ratio (normalised),[18],0.85 (inactive)
same,normalised cell number,[18]; [25],1.16
same,normalised cell number,[18]; [26],0.99
same,fold change,[11]; stronger effect = lower value,0.887 (inactive)
same,fold change,[11]; [20],1.5
same,cell count,[11]; [21],8880
same,cell count,[11]; [22],10000
same,remaining NAD,[19],10 nM (inactive)
COc1ccc(C(=O)c2c(C)n(CCN3CCOCC3)c3ccccc23)cc1,parasite load remaining,[1],50.5% (inactive)
same,viability,[1],159%
same,nuclear beta-catenin stimulation,[2]; at 10 µM,1.2% (inactive)
same,nuclear beta-catenin stimulation,"[2]; stimulation, at 2 µM",0.9%
same,insulin secretion stimulation,[3],-0.5% (inactive)
same,viability decrease,[4],75% (active)
same,tube area decrease,[5],8.1% (inactive)
same,GLP1 secretion stimulation,[6],1.7% (inactive)
same,inhibition of viability,[7],54% (active)
same,viability decrease (inhibition),[8],65% (active)
same,viability decrease (inhibition),[9],39.5% (inactive)
same,fold change,[11]; stronger effect = lower value,0.898 (inactive)
same,fold change,[11]; [20],1.25
same,cell count,[11]; [21],9440
same,cell count,[11]; [22],10500
same,z-score,[12]; [23],0.332 (inactive)
same,z-score,[12]; [24],0.082
same,z-score,[13],0.375 (inactive)
O=C(O)Cc1ccccc1,parasite load remaining,[1],25.8% (inactive) and 52.8% (inactive)
same,viability,[1],91.1% and 112%
same,nuclear beta-catenin stimulation,[2]; at 10 µM,0.2% (inactive)
same,nuclear beta-catenin stimulation,"[2]; stimulation, at 2 µM",0.3%
same,insulin secretion stimulation,[3],-1.1% (inactive)
same,viability decrease,[4],-0.05% (inactive)
same,tube area decrease,[5],-39.3% (inactive)
same,GLP1 secretion stimulation,[6],-0.3% (inactive)
same,inhibition of viability,[7],-9.8% (inactive)
same,viability decrease (inhibition),[8],8.6% (inactive)
same,viability decrease (inhibition),[9],0.45% (inactive)
same,red/green cell ratio (normalised),[18],0.91 (inactive)
same,normalised cell number,[18]; [25],1.01
same,normalised cell number,[18]; [26],0.92
same,fold change,[11]; stronger effect = lower value,0.869 (inactive) and 0.823 (inactive)
same,fold change,[11]; [20],4.43 and 1.17
same,cell count,[11]; [21],10700 and 9120
same,cell count,[11]; [22],12300 and 11100
same,z-score,[12]; [23],0.496 (inactive)
same,z-score,[12]; [24],0.0978
same,remaining NAD,[19],10 nM (inactive)
same,z-score,[13],0.455 (inactive)
CCCCC/C=C\C/C=C\C/C=C\C/C=C\CCCC(=O)NCC(=O)O,period change,[14],0.15 h (inactive)
same,survival,[15],96.8 (inactive)
same,inhibition,[16],-1% (inactive)
same,fluorescence ratio (interference),[17],1 (inactive)
same,nuclear beta-catenin stimulation,[2]; at 10 µM,0.8% (inactive)
same,nuclear beta-catenin stimulation,"[2]; stimulation, at 2 µM",0.6%
same,insulin secretion stimulation,[3],2.2% (inactive)
same,viability decrease,[4],104% (active)
same,tube area decrease,[5],-12.4% (inactive)
same,GLP1 secretion stimulation,[6],5% (inactive)
same,inhibition of viability,[7],103% (active)
same,viability decrease (inhibition),[8],145% (active)
same,viability decrease (inhibition),[9],105% (active)
same,remaining activity,[10],101% (inactive)
same,fold change,[11]; stronger effect = lower value,0.935 (inactive) and 1.01 (inactive)
same,fold change,[11]; [20],1.02
same,cell count,[11]; [21],5930 and 5790
same,cell count,[11]; [22],6340 and 5700
C#C[C@]1(O)C=C[C@H]2[C@@H]3CCC4=CC(=O)CC[C@@H]4[C@H]3CC[C@@]21CC,nuclear beta-catenin stimulation,[2]; at 10 µM,0.9% (inactive)
same,nuclear beta-catenin stimulation,"[2]; stimulation, at 2 µM",-1%
same,insulin secretion stimulation,[3],-0.7% (inactive)
same,viability decrease,[4],7.4% (inactive)
same,tube area decrease,[5],-2.3% (inactive)
same,GLP1 secretion stimulation,[6],3.4% (inactive)
same,inhibition of viability,[7],32.2% (inactive)
same,viability decrease (inhibition),[8],-18.5% (inactive)
same,viability decrease (inhibition),[9],-11.8% (inactive)
O=C(NCNC(=O)NC1C(=O)NC(=O)N1CO)NC1C(=O)NC(=O)N1CO (configuration not stated),survival,[15],33.2 (inactive)
same,parasite load remaining,[1],92.1% (inactive)
same,viability,[1],79.2%
same,nuclear beta-catenin stimulation,[2]; at 10 µM,-1.7% (inactive)
same,nuclear beta-catenin stimulation,"[2]; stimulation, at 2 µM",0.2%
same,insulin secretion stimulation,[3],1.2% (inactive)
same,viability decrease,[4],-3.4% (inactive)
same,tube area decrease,[5],-8.4% (inactive)
same,GLP1 secretion stimulation,[6],-0.8% (inactive)
same,inhibition of viability,[7],-1.8% (inactive)
same,viability decrease (inhibition),[8],3.1% (inactive)
same,viability decrease (inhibition),[9],8.4% (inactive)
same,fold change,[11]; stronger effect = lower value,0.914 (inactive)
same,fold change,[11]; [20],0.72
same,cell count,[11]; [21],9340
same,cell count,[11]; [22],10200
same,z-score,[12]; [23],0.818 (inactive)
same,z-score,[12]; [24],0.0717
